Measurements published in PubChem BioAssay (Tox21).
Records with an inconclusive call do not appear. Where a call stands in place of a potency, no number is given. The source made the active and inactive calls. Unless noted, the call rests on the fitted dose curve; in most records, active means well fitted curve in the direction sought with a large enough effect in the repeat runs; inconclusive means weak or mixed curves; inactive means no such curve, though single readings can be large; an effect the other way counts as inactive or inconclusive.

Key:
[1] = qHTS assay to identify small molecule antagonists of the thyroid receptor (TR) signaling pathway - cell viability counter screen (AID 743064); further: nearly all actives have a fitted effect of over 50% in size; further: potency means the concentration at half of the fitted maximal effect
Method in brief: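 Plate GH3.TRE-Luc cells; incubate 4 h at 37 °C; add compound, then T3 to 1 nM final; incubate 23.5 h; add CellTiter-Fluor; incubate 30 min at 37 °C, 5% CO2; read fluorescence.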

[2] = qHTS assay to identify small molecule antagonists of the thyroid receptor (TR) signaling pathway (AID 743065); further: nearly all actives have a fitted effect of over 55% in size; further: potency means the concentration at half of the fitted maximal effect
Method in brief: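 Antagonism measured as loss of luciferase signal in GH3 cells stably carrying a TRE-luciferase reporter, co-treated with compound and T3 (1 nM final) for 23.5 h at 37 C. Viability was read in the same well by CellTiter-Fluor.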

[3] = test system: thyroid hormone receptor (rat, GH3 cells); assay: qHTS assay to identify small molecule agonists of the thyroid receptor (TR) signaling pathway (AID 743066; calls by dose curve)
[4] = qHTS assay to identify small molecule antagonists of the estrogen receptor alpha (ER-alpha) signaling pathway - cell viability counter screen (AID 743074; calls by dose curve;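 further: HEK293 cells carrying ER-alpha-UAS-bla reporter stimulated with 17beta-estradiol; nearly all actives have a fitted effect of over 45% in size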; further: potency means the concentration at half of the fitted maximal effect)
[5] = qHTS assay to identify small molecule antagonists of the estrogen receptor alpha (ER-alpha) signaling pathway using the BG1 cell line - cell viability counter screen (AID 743081);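 further: compound given together with 17beta-estradiol as the ER stimulus; series mostly up to about 70 µM; nearly all actives have a fitted effect of over 45% in size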
Aromatase (Homo sapiens) = Aromatase (Homo sapiens) (UniProt P11511); assay: qHTS assay to identify aromatase inhibitors (AID 743083); further: nearly all actives have a fitted effect of over 55% in size; further: potency means the concentration at half of the fitted maximal effect
[6] = qHTS assay to identify aromatase inhibitors - cell viability counter screen (AID 743084);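 further: cells stimulated with testosterone during compound exposure; nearly all actives have a fitted effect of over 55% in size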; further: potency means the concentration at half of the fitted maximal effect
[7] = biological target: Aryl hydrocarbon receptor (Homo sapiens) (UniProt P35869); assay: qHTS assay to identify small molecule that activate the aryl hydrocarbon receptor (AhR) signaling pathway (AID 743085);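 further: HG2L7.5c1 human HepG2 liver cells with stably integrated DRE-driven firefly reporter; series mostly up to about 70 µM; nearly all actives have a fitted effect of over 15% in size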
Method in brief: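 Steps: seed HepG2-AhR-luc cells; allow 5 h at 37C; pin-transfer test compound or vehicle; incubate 24 h at 37C; add viability dye (30 min, 37C) and read fluorescence; add luciferase substrate (30 min, RT) and read luminescence.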

[8] = qHTS assay to identify small molecule that activate the aryl hydrocarbon receptor (AhR) signaling pathway - cell viability counter screen (AID 743086);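 further: HepG2 liver cells carrying the AhR DRE luciferase reporter; series mostly up to about 70 µM; nearly all actives have a fitted effect of over 45% in size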
Method in brief: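 Cytotoxicity counter screen: CellTiter-Fluor signal (30 min, 37 C) in 4000 HepG2 cells/well carrying the DRE-luciferase reporter, following 24 h compound exposure at 37 C.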

[9] = biological target: Peroxisome proliferator-activated receptor gamma (Homo sapiens) (UniProt P37231); assay: qHTS assay to identify small molecule agonists of the peroxisome proliferator-activated receptor gamma (PPARg) signaling pathway (AID 743094; active means well fitted activation curve with a large enough effect in the signal ratio in the repeat runs, not every such curve was filed as active; the % refers to the signal ratio)
Method in brief: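 Quantitative HTS agonist mode: stable HEK293H line with UAS-beta-lactamase reporter under PPARg control, 17 h compound exposure at 37C, fluorescence after 1 h FRET substrate loading at room temperature.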

[10] = biological target: Estrogen receptor (Homo sapiens) (UniProt P03372); assay: qHTS assay to identify small molecule agonists of the estrogen receptor alpha (ER-alpha) signaling pathway using the BG1 cell line (AID 743079); further: nearly all actives have a fitted effect of over 20% in size
[11] = qHTS assay to identify small molecule antagonists of the estrogen receptor alpha (ER-alpha) signaling pathway using the BG1 cell line (AID 743080; calls by dose curve;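 further: BG1 cells stimulated with 17beta-estradiol alongside compound; series mostly up to about 70 µM; nearly all actives have a fitted effect of over 25% in size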)
Method in brief: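 BG1Luc4E2, endogenous ER-alpha, 4xERE-luc; 5 d charcoal-stripped FBS, phenol red free; 24 h plating; cpd + 17beta-estradiol 21.5 h, 37 C/5% CO2; CellTiter-Fluor viability 30 min, then ONE-Glo luciferase 30 min RT.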

[12] = qHTS assay for small molecule agonists of the antioxidant response element (ARE) signaling pathway - cell viability counter screen (AID 743203; calls by dose curve; further: nearly all actives have a fitted effect of over 55% in size; further: potency means the concentration at half of the fitted maximal effect)
Method in brief: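 Seeded at 2,000 cells/well, ARE-bla HepG2 cells were incubated 5 hrs before compound addition. After 16 hrs of treatment at 37C with 5% CO2, CellTiter-Glo reagent was added and luminescence read 30 min later.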

[13] = biological target: Estrogen receptor (Homo sapiens) (UniProt P03372); assay: qHTS assay to identify small molecule agonists of the estrogen receptor alpha (ER-alpha) signaling pathway (AID 743075; calls by dose curve;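 further: HEK293 GripTite cells with ER-alpha and UAS-driven beta-lactamase reporter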)
[14] = qHTS assay to identify small molecule antagonists of the peroxisome proliferator-activated receptor gamma (PPARg) signaling pathway - cell viability counter screen (AID 743194)
Method in brief: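 Viability was measured as CellTiter-Glo luminescence in GeneBLAzer PPARg UAS-bla HEK293H cells. These cells had been exposed 17 h at 37 C to compounds together with rosiglitazone at 50 nM final, with the beta-lactamase readout taken in the same wells.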

Aromatase (Homo sapiens), sequence (P11511 whole entry, looked up): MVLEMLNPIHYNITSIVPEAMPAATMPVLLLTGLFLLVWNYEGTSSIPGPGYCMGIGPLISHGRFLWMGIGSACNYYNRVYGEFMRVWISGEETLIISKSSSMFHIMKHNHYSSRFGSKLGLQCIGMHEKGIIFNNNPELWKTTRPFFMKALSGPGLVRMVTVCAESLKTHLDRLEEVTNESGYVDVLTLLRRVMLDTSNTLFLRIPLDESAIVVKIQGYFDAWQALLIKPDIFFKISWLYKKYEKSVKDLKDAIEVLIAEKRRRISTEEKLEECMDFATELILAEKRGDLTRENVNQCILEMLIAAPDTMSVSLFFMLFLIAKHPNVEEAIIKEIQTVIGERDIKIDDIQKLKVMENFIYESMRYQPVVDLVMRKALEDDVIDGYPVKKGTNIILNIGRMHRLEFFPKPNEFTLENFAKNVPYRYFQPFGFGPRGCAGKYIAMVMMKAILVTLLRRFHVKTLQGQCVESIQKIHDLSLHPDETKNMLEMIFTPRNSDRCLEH
Aryl hydrocarbon receptor (Homo sapiens), sequence (P35869 whole entry, looked up): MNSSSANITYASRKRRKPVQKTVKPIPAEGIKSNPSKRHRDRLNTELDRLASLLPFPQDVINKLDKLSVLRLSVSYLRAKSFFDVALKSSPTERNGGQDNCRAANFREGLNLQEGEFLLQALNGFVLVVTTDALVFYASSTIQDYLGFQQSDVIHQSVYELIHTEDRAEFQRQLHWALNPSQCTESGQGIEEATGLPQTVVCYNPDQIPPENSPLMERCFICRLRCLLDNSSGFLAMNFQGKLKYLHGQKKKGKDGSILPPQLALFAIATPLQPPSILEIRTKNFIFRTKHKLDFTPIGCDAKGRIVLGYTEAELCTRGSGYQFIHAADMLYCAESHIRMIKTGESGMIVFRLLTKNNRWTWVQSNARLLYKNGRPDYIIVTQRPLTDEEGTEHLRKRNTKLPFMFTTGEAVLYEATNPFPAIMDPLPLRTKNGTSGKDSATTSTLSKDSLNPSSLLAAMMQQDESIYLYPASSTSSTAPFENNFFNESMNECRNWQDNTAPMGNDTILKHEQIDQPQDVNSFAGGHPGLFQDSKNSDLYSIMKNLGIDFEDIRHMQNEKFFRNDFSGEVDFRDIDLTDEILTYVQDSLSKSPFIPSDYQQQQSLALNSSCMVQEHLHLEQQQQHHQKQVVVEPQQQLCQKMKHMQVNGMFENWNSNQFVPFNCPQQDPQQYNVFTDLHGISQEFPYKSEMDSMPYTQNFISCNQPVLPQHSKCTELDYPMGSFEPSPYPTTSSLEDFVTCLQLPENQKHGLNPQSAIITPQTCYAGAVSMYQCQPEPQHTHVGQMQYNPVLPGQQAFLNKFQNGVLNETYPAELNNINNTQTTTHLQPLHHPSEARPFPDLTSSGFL
Peroxisome proliferator-activated receptor gamma (Homo sapiens), sequence (P37231 whole entry, looked up): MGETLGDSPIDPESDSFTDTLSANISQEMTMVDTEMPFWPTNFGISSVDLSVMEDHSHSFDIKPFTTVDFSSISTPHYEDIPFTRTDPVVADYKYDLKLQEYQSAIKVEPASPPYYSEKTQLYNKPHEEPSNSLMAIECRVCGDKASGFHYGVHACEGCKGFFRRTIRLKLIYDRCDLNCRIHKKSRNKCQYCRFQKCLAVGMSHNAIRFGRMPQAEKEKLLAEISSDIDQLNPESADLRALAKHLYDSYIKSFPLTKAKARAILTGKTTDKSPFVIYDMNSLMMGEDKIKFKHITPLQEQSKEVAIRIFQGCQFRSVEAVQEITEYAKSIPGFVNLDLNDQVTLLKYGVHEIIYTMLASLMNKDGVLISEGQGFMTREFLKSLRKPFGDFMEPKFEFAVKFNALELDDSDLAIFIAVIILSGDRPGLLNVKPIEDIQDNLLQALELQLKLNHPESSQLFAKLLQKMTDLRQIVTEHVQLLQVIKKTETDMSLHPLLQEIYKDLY
Estrogen receptor (Homo sapiens), sequence (P03372 whole entry, looked up): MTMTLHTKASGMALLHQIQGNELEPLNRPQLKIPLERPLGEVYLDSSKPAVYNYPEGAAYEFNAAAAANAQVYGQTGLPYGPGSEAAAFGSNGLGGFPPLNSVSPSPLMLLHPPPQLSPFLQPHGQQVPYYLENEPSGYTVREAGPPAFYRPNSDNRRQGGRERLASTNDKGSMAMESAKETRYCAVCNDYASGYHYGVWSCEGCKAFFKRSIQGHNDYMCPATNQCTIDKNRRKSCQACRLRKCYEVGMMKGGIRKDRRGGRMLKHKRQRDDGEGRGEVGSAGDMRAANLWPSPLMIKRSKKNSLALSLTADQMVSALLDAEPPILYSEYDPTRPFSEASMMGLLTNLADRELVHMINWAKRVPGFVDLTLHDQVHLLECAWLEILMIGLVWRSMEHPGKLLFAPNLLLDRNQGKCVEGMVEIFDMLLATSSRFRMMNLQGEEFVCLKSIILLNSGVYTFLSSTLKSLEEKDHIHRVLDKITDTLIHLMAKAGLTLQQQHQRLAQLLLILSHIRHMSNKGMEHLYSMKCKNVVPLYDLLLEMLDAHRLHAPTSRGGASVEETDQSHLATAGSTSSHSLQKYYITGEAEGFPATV

Row | Compound | Potency [1] | Potency [2] | Potency [3] | Potency [4] | Potency [5] | Potency (Aromatase (Homo sapiens)) | Potency [6] | Potency [7] | Potency [8] | Potency [9] | Potency [10] | Potency [11] | Potency [12] | Potency [13] | Potency [14]
1 | C[C@@H]1C(=O)NC2=Nc3cccc(Cl)c3CN21 | inactive | inactive | inactive | inactive | inactive | inactive | inactive | inactive | inactive | inactive | – | – | – | – | –
2 | O=C1OC(O)C(C(Cl)Cl)=C1Cl (configuration not stated) | 31.6 µM (active) | 22.4 µM (active) | inactive | inactive | inactive | – | – | inactive | – | – | inactive | inactive | inactive | – | –
3 | c1ccc(-n2cnnn2)cc1 | inactive | inactive | inactive | inactive | inactive | inactive | inactive | – | inactive | inactive | – | – | – | – | –
4 | C=N[C@@H](C(=O)N[C@@H]1C(=O)N2[C@@H]1SC(C)(C)[C@@H]2C(=O)O)c1ccccc1 | inactive | inactive | inactive | inactive | inactive | inactive | inactive | inactive | inactive | – | – | – | – | – | –
5 | NC(N)=NCC1COC2(CCCCC2)O1 (configuration not stated) | inactive | inactive | inactive | inactive | inactive | inactive | inactive | – | inactive | inactive | – | – | – | – | –
6 | N[C@@H](Cc1cnc[nH]1)C(=O)O | inactive | inactive | inactive | inactive | inactive | inactive | inactive | – | inactive | inactive | – | – | – | – | –
7 | NCC[C@H](O)C(=O)N[C@@H]1C[C@H](N)[C@@H](O[C@H]2O[C@H](CN)CC[C@H]2N)[C@H](O)[C@H]1O[C@H]1O[C@H](CO)[C@@H](O)[C@H](N)[C@H]1O | inactive | inactive | inactive | inactive | inactive | inactive | inactive | inactive | inactive | inactive | – | – | – | – | –
8 | CC1(C)C[C@@H]1C(=O)N/C(=C\CCCCSC[C@H](N)C(=O)O)C(=O)O | inactive | inactive | inactive | inactive | inactive | inactive | inactive | – | inactive | – | – | – | – | – | –
9 | NCc1cccc(C2CCN(C(=O)c3ccc(C#Cc4ccccc4F)o3)CC2)c1 | 7.7 µM (active) | 7.7 µM (active) | inactive | 54.9 µM (active) | – | 68.6 µM (active) | 61.1 µM (active) | inactive | – | inactive | – | – | 48.6 µM (active) | inactive | 19.5 µM (active)
10 | NC(=O)CC[C@@H]1NC(=O)[C@H](Cc2ccccc2)NC(=O)[C@H](Cc2ccc(O)cc2)NC(=O)[C@@H](N)CSSC[C@@H](C(=O)N2CCC[C@H]2C(=O)N[C@@H](CCCN=C(N)N)C(=O)NCC(N)=O)NC(=O)[C@H](CC(N)=O)NC1=O | inactive | inactive | inactive | inactive | inactive | inactive | inactive | inactive | inactive | inactive | – | inactive | – | – | –
11 | CCN1CCCC1CNC(=O)c1cc(S(=O)(=O)CC)ccc1OC (configuration not stated) | inactive | inactive | inactive | inactive | inactive | inactive | inactive | inactive | inactive | inactive | – | – | – | – | –
12 | N[C@@H](Cc1ccc(O)c(O)c1)C(=O)O | inactive | inactive | inactive | inactive | inactive | inactive | inactive | inactive | inactive | inactive | – | – | – | – | –
13 | CO/N=C(\C(=O)N[C@@H]1C(=O)N2C(C(=O)O)=C(COC(C)=O)CS[C@H]12)c1csc(N)n1 (stereo in doubt) | inactive | inactive | inactive | inactive | inactive | – | – | – | inactive | – | – | – | – | – | –
14 | O=c1[nH]c(=O)n([C@H]2C[C@H](O)[C@@H](CO)O2)cc1/C=C/Br | inactive | inactive | inactive | inactive | inactive | inactive | inactive | inactive | inactive | inactive | – | – | – | – | –
15 | CC(=O)Nc1ccc(OC(C)=O)cc1 | inactive | inactive | inactive | inactive | inactive | – | – | – | inactive | – | – | – | – | – | –
16 | CC(C)c1ncc([N+](=O)[O-])n1C | inactive | inactive | inactive | inactive | inactive | inactive | inactive | inactive | inactive | inactive | – | – | – | – | –
17 | CC(CNC(=O)c1cccnc1)NC(=O)c1cccnc1 (configuration not stated) | inactive | inactive | inactive | inactive | inactive | inactive | inactive | inactive | inactive | inactive | – | – | – | – | –
